According to PubChem BioAssay AID1159580 (chemical genetic matrix, 2015):
Out of some 5,500 compounds screened, about 2,000 (36%) were called active. Not shown: some 18% with an inconclusive outcome. No stated cut-off is given here; in the data, active means normalized growth mostly below about 0.91 (no sharp cut-off); inconclusive means no clear call, values can overlap the other calls; inactive means mostly above about 0.92. This is one part of the list.

Assay: chemical genetic growth profiling, strain panel (AID 1159580);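 further: tested at 20 µM; growth read once vehicle control cultures reached saturation at 30 °C; 1 = growth at the plate median or of vehicle wells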
Conditions: growth OD

Measured: normalized growth

Cc1ncc([N+](=O)[O-])n1CCO
inactive: S. cerevisiae deletion strains, locus YJR075W, strain HOC1, stronger effect = lower value 1.01 | S. cerevisiae deletion strains, locus YKL009W, strain mrt4, stronger effect = lower value 0.969 | S. cerevisiae deletion strains, locus YKL068W, stronger effect = lower value 0.99 | S. cerevisiae deletion strains, locus YKL085W, strain MDH1 (second series), stronger effect = lower value 0.985 | S. cerevisiae deletion strains, locus YKL085W, strain MDH1, stronger effect = lower value 0.985 | S. cerevisiae deletion strains, locus YKL160W, strain elf1, stronger effect = lower value 0.955 | S. cerevisiae deletion strains, locus YKL190W, strain CNB1, stronger effect = lower value 0.99 | S. cerevisiae deletion strains, locus YKR001C, strain vps1, stronger effect = lower value 1 | S. cerevisiae deletion strains, locus YKR026C, strain gcn3, stronger effect = lower value 0.984 | S. cerevisiae deletion strains, locus YKR091W, strain srl3, stronger effect = lower value 0.962 | S. cerevisiae deletion strains, locus YLL001W, strain dnm1, stronger effect = lower value 0.926 | S. cerevisiae deletion strains, locus YLL026W, stronger effect = lower value 0.977 | S. cerevisiae deletion strains, locus YLL041C, strain sdh2, stronger effect = lower value 0.98 | S. cerevisiae deletion strains, locus YLR027C, strain aat2, stronger effect = lower value 0.98 | S. cerevisiae deletion strains, locus YLR039C, strain RIC1, stronger effect = lower value 0.972 | S. cerevisiae deletion strains, locus YLR058C, strain SHM2, stronger effect = lower value 0.97 | S. cerevisiae deletion strains, locus YLR102C, strain apc9, stronger effect = lower value 0.991 | S. cerevisiae deletion strains, locus YLR113W, strain HOG1, stronger effect = lower value 1.05 | S. cerevisiae deletion strains, locus YLR221C, strain rsa3, stronger effect = lower value 0.941 | S. cerevisiae deletion strains, locus YLR258W, strain gsy2, stronger effect = lower value 0.988 | S. cerevisiae deletion strains, locus YLR262C, strain YPT6 (second series), stronger effect = lower value 0.964 | S. cerevisiae deletion strains, locus YLR262C, strain YPT6, stronger effect = lower value 0.907 | S. cerevisiae deletion strains, locus YLR268W, strain sec22, stronger effect = lower value 1.08 | S. cerevisiae deletion strains, locus YLR320W, strain mms22, stronger effect = lower value 0.948 | S. cerevisiae deletion strains, locus YLR330W, strain CHS5, stronger effect = lower value 0.987 | S. cerevisiae deletion strains, locus YLR342W, strain FKS1 (second series), stronger effect = lower value 0.982 | S. cerevisiae deletion strains, locus YLR342W, strain FKS1, stronger effect = lower value 0.978 | S. cerevisiae deletion strains, locus YLR357W, strain rsc2, stronger effect = lower value 0.973 | S. cerevisiae deletion strains, locus YLR370C, strain arc18, stronger effect = lower value 0.972 | S. cerevisiae deletion strains, locus YLR371W, strain rom2, stronger effect = lower value 0.975 | S. cerevisiae deletion strains, locus YLR384C, strain iki3, stronger effect = lower value 0.982 | S. cerevisiae deletion strains, locus YLR418C, strain cdc73, stronger effect = lower value 0.991 | S. cerevisiae deletion strains, locus YML016C, strain PPZ1, stronger effect = lower value 0.986 | S. cerevisiae deletion strains, locus YML032C, strain rad52, stronger effect = lower value 1.01 | S. cerevisiae deletion strains, locus YML120C, strain ndi1, stronger effect = lower value 0.942 | S. cerevisiae deletion strains, locus YML124C, strain tub3, stronger effect = lower value 0.984 | S. cerevisiae deletion strains, locus YMR058W, strain fet3, stronger effect = lower value 0.983 | S. cerevisiae deletion strains, locus YMR078C, strain ctf18, stronger effect = lower value 0.976 | S. cerevisiae deletion strains, locus YMR125W, strain sto1, stronger effect = lower value 0.958 | S. cerevisiae deletion strains, locus YMR129W, stronger effect = lower value 0.98 | S. cerevisiae deletion strains, locus YMR205C, strain PFK2, stronger effect = lower value 0.936 | S. cerevisiae deletion strains, locus YMR223W, strain ubp8, stronger effect = lower value 0.952 | S. cerevisiae deletion strains, locus YMR231W, strain pep5, stronger effect = lower value 0.986 | S. cerevisiae deletion strains, locus YMR263W, strain SAP30, stronger effect = lower value 0.995 | S. cerevisiae deletion strains, locus YMR307W, strain GAS1, stronger effect = lower value 0.976 | S. cerevisiae deletion strains, locus YNL067W, strain RPL9B, stronger effect = lower value 0.994 | S. cerevisiae deletion strains, locus YNL071W, strain lat1, stronger effect = lower value 0.978 | S. cerevisiae deletion strains, locus YNL128W, strain TEP1, stronger effect = lower value 0.951 | S. cerevisiae deletion strains, locus YNL153C, strain GIM3, stronger effect = lower value 1.01 | S. cerevisiae deletion strains, locus YNL183C, strain NPR1, stronger effect = lower value 1.03 | S. cerevisiae deletion strains, locus YNL209W, strain ssb2, stronger effect = lower value 0.974 | S. cerevisiae deletion strains, locus YNL233W, strain BNI4, stronger effect = lower value 1.02 | S. cerevisiae deletion strains, locus YNL248C, strain rpa49, stronger effect = lower value 0.981 | S. cerevisiae deletion strains, locus YNL250W, strain rad50, stronger effect = lower value 0.975 | S. cerevisiae deletion strains, locus YNL271C, strain bni1, stronger effect = lower value 0.989 | S. cerevisiae deletion strains, locus YNL298W, strain CLA4, stronger effect = lower value 0.992 | S. cerevisiae deletion strains, locus YNL307C, strain MCK1, stronger effect = lower value 0.989 | S. cerevisiae deletion strains, locus YNL322C, strain KRE1 (second series), stronger effect = lower value 0.974 | S. cerevisiae deletion strains, locus YNL322C, strain KRE1, stronger effect = lower value 0.986 | S. cerevisiae deletion strains, locus YNR049C, strain mso1, stronger effect = lower value 0.96 | S. cerevisiae deletion strains, locus YNR052C, strain pop2, stronger effect = lower value 0.989 | S. cerevisiae deletion strains, locus YOL006C, strain TOP1, stronger effect = lower value 1 | S. cerevisiae deletion strains, locus YOL012C, strain htz1 0.99 | S. cerevisiae deletion strains, locus YOL147C, strain pex11, stronger effect = lower value 0.986 | S. cerevisiae deletion strains, locus YOR001W, strain rrp6, stronger effect = lower value 1 | S. cerevisiae deletion strains, locus YOR061W, strain CKA2, stronger effect = lower value 0.967 | S. cerevisiae deletion strains, locus YOR069W, strain VPS5, stronger effect = lower value 0.989 | S. cerevisiae deletion strains, locus YOR070C, strain gyp1, stronger effect = lower value 0.987 | S. cerevisiae deletion strains, locus YOR080W, strain dia2, stronger effect = lower value 0.977 | S. cerevisiae deletion strains, locus YOR083W, strain WHI5, stronger effect = lower value 0.954 | S. cerevisiae deletion strains, locus YOR106W, strain vam3, stronger effect = lower value 0.937 | S. cerevisiae deletion strains, locus YOR136W, strain idh2, stronger effect = lower value 0.984 | S. cerevisiae deletion strains, locus YOR144C, strain elg1, stronger effect = lower value 0.989 | S. cerevisiae deletion strains, locus YOR184W, strain ser1, stronger effect = lower value 0.998 | S. cerevisiae deletion strains, locus YOR231W, strain MKK1, stronger effect = lower value 1.06 | S. cerevisiae deletion strains, locus YOR265W, strain rbl2, stronger effect = lower value 0.985 | S. cerevisiae deletion strains, locus YOR270C, strain vph1, stronger effect = lower value 0.958 | S. cerevisiae deletion strains, locus YOR290C, strain snf2, stronger effect = lower value 0.91 | S. cerevisiae deletion strains, locus YOR316C, strain cot1, stronger effect = lower value 0.992 | S. cerevisiae deletion strains, locus YPL051W, strain arl3, stronger effect = lower value 0.978 | S. cerevisiae deletion strains, locus YPL055C, strain LGE1, stronger effect = lower value 0.974 | S. cerevisiae deletion strains, locus YPL078C, strain atp4, stronger effect = lower value 0.959 | S. cerevisiae deletion strains, locus YPL106C, strain sse1, stronger effect = lower value 0.943 | S. cerevisiae deletion strains, locus YPL240C, strain hsp82, stronger effect = lower value 0.983 | S. cerevisiae deletion strains, locus YPL241C, strain CIN2, stronger effect = lower value 0.982 | S. cerevisiae deletion strains, locus YPL256C, strain CLN2, stronger effect = lower value 1.1 | S. cerevisiae deletion strains, locus YPR119W, strain clb2, stronger effect = lower value 0.992 | S. cerevisiae deletion strains, locus YPR141C, strain kar3, stronger effect = lower value 0.982 | S. cerevisiae deletion strains, locus YPR163C, strain tif3, stronger effect = lower value 0.987 | S. cerevisiae deletion strains, locus YPR167C, strain met16, stronger effect = lower value 0.998 | S. cerevisiae deletion strains, strain wtn01, stronger effect = lower value 1.02 | S. cerevisiae strains, strain wild type, stronger effect = lower value 0.98
